Data on 18 molecules can be found in PubChem BioAssay (NCATS).

Experiment [1] deals with Glutathione peroxidase 1 (Homo sapiens) (UniProt P07203). In words: Primary qHTS Assay for Inhibitors of Recombinant Selenoprotein Glutathione Peroxidase 1 (GPX1) (AID 1845191). Also: nearly all actives have a fitted effect of over 65% in size. As to activity, negative = inhibition: % is scaled to controls: 0 for no effect and ±100 for the full control effect. The gist of the method: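 Recombinant GPX1 (10 nM final) was preincubated with compound for 30 min at room temperature, then reacted with 1 mM GSH, 0.5 mM CHP, 0.5 mM NADPH and 100 nM glutathione reductase; NADPH fluorescence (340/450 nm) was read at 0 and 15 min.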
Glutathione peroxidase 1 (Homo sapiens), sequence (P07203 whole entry, looked up): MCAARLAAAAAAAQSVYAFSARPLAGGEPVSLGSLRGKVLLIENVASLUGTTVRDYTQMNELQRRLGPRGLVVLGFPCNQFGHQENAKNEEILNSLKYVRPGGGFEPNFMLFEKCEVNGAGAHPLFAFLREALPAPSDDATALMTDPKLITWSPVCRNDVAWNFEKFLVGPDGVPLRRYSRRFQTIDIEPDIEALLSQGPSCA

For experiment [2], the target named is Phospholipid hydroperoxide glutathione peroxidase GPX4 (Homo sapiens) (UniProt P36969). The experiment can be described thus: Primary qHTS Assay for Inhibitors of Recombinant Selenoprotein Glutathione Peroxidase 4 (GPX4) (AID 1845192). Also: nearly all actives have a fitted effect of over 65% in size. As to activity change, negative = inhibition: series mostly up to about 50 µM; % is scaled to controls: 0 for no effect and ±100 for the full control effect. The gist of the method:
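GR-coupled readout: 100 nM GR, 1 mM GSH, 0.5 mM NADPH; NADPH fluorescence (ex 340/em 450 nm) read at t=0 and after 15 min RT. GPX4 200 nM, preincubated 30 min with compound; substrate 0.5 mM CHP.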

Experiment [3] addresses Luciferin 4-monooxygenase (Photinus pyralis) (UniProt P08659). In words: Primary firefly luciferase (FLuc) qHTS assay for identification of artifact compounds. (AID 1845220). Also: nearly all actives have a fitted effect of over 60% in size.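 As to activity change, negative = inhibition: series mostly up to about 54 µM; plate controls were DMSO vehicle for no effect and no enzyme for full effect.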 The gist of the method:
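In this counter-screen for luciferase artifacts, test compounds met substrate (10 uM each luciferin and ATP) before 10 nM enzyme started the reaction. Light output was measured 5 min later.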

Experiment [4] in a line: Primary fluorescence-based thiol-reactive (MSTI) qHTS assay for identification of artifact compounds. (AID 1845221). Also: nearly all actives have a fitted effect of over 65% in size. Also: potency is read from the fitted curve at half-maximal effect.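 As to activity change, negative = thiol reactive: series mostly up to about 54 µM; thiol-reactive compounds lower the probe fluorescence signal.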 Put shortly:
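Probe: MSTI 4 uM, PBS pH 7.4, 2% DMSO. Incubation 1 h, RT, light-protected. Readout fluorescence 525/598 nm.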
(Quantitative high-throughput screening tests each substance at several concentrations.)

Experiment [5] relates to Nanoluciferase (engineered Oplophorus gracilirostris luciferase). In words: Primary Nanoluciferase (NLuc) qHTS assay for identification of artifact compounds. (AID 1845222).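 Also: NLuc secreted into diluted conditioned medium of S16 cells; series mostly up to about 54 µM; 0% = DMSO and -100% = no enzyme.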 Put shortly:
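Using secreted nanoluciferase in S16 culture medium (0.22 um filtered, 1:55 dilution), compounds were preincubated 15 min at RT. Signal was generated with Nano-Glo reagent (1:100) over 5 min.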

Values without a mark were called inactive. Inconclusive results are not listed. The source made the active and inactive calls. Calls follow the shape of the dose curve; as a rule, active = well fitted curve in the direction sought with a large enough effect; inconclusive = small, poorly fitted or top-dose-only effect, or another doubt; inactive = no such curve, though single readings can be large; an effect the other way counts as inactive or inconclusive.

Phospholipid hydroperoxide glutathione peroxidase GPX4 (Homo sapiens), sequence (P36969 whole entry, looked up): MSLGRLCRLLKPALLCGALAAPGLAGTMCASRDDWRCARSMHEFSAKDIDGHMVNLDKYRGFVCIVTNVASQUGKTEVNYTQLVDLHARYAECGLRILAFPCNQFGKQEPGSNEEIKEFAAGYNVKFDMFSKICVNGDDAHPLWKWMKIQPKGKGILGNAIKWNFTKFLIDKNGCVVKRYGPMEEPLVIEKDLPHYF

For the molecule `O=C(c1ccc(F)cc1)C1CCN(CCn2c(=O)nc3n(c2=O)CCCC3)CC1`, the Potency entry in experiment [1], in experiment [2], in experiment [3], in experiment [4] and in experiment [5] was “inactive” throughout.
Turning to `CC(C)(O)c1ccc2c(c1)C(=O)CC1[C@](C)(CO)CCC[C@]21C` (stereo not given in full), the Potency result in experiment [1], in experiment [2], in experiment [3] and in experiment [5] was “inactive” in each case. Moreover, the Potency in experiment [4] is 13.1 µM (active).
For the molecule `CC(C)C1=CC2=CCC3[C@](C)(CCC[C@@]3(C)C(=O)O)C2CC1O` (stereo not given in full), the Potency result in experiment [1], in experiment [2], in experiment [3], in experiment [4] and in experiment [5] was “inactive” throughout.
`CC1CCC2C(C(=O)O)=CC3CC(C)(C)CC132` (stereo not given): the Potency entry in experiment [1], in experiment [2], in experiment [3] and in experiment [5] was “inactive” in each case. Also, the Potency in experiment [4] was 23.8 µM (active).
`C/C(=C\CCC(C(=O)O)C1CCC2(C)C3=C(CCC12C)C1(C)CCC(=O)C(C)(C)C1CC3)C(=O)O` (stereo not given): the Potency result in experiment [1], in experiment [2], in experiment [3], in experiment [4] and in experiment [5] was “inactive” each time.
In the case of `Cc1cc(C)cc(NC(=O)Cc2ccc(OC(C)(C)C(=O)O)cc2)c1`, the Potency result in experiment [1], in experiment [2], in experiment [3], in experiment [4] and in experiment [5] was “inactive” throughout.
Turning to `COc1c(C(CC(C)C)OC(C)=O)ccc(Oc2c(O)cc(C)cc2/C=C/C(C)=O)c1C(=O)O` (stereo not given), the Potency entry in experiment [1], in experiment [2], in experiment [3] and in experiment [5] was “inactive” throughout. In addition, the Potency in experiment [4] is 4.62 µM (active).
As to `C=C/C=C/[C@@H]1OC[C@H](/C=C/C=C/C)[C@H]1O`, the Potency result in experiment [1], in experiment [2], in experiment [3], in experiment [4] and in experiment [5] was “inactive” each time.
Take `CC(C(=O)O)C1CCC2(C)C3C(=O)C=C4C(CCC(=O)C4(C)C)C3(C)CCC12C` (stereo not given): the Potency entry in experiment [1], in experiment [2], in experiment [3], in experiment [4] and in experiment [5] was “inactive” each time.
Take `CC(=O)O[C@H]1C[C@@H]2[C@]3(CC[C@]4(C)[C@@H](C5(C)CCC(C(C)(C)O)O5)[C@@H](O)C[C@@]24C)C[C@@]32CC[C@H](O[C@@H]3OC[C@@H](O)[C@H](O)[C@H]3O)C(C)(C)[C@H]12` (stereo not given in full): the Potency result in experiment [1], in experiment [2], in experiment [3], in experiment [4] and in experiment [5] was “inactive” each time.
On to `CC(=O)O[C@@H]1C[C@]2(C)[C@@]3(CCC4[C@@]5(C)CC[C@H](O[C@@H]6O[C@H](C(=O)O)[C@@H](O)[C@H](O[C@@H]7O[C@H](CO)[C@H](O)[C@H](O)[C@H]7O[C@@H]7O[C@@H](C)[C@H](O)[C@@H](O)[C@H]7O[C@@H]7OC[C@](O)(CO)[C@H]7O)[C@H]6O[C@@H]6O[C@H](CO)[C@H](O)[C@H](O)[C@H]6O)C(C)(C)C5CC[C@]42C)O[C@@H](O)[C@]12C3CC(C)(C)[C@@H](OC(=O)/C=C/c1ccc(O)c(O)c1)[C@@H]2OC(=O)/C=C/c1ccccc1` (stereo not given in full), for which the results for the outcome in experiment [1] and in experiment [3] were “inactive [at 9.52 µM]” and “inactive [at 11.6 µM]”, respectively. Moreover, in experiment [2], the activity change, negative = inhibition is -12% [at 9.73 µM]. Also, in experiment [4], the activity change, negative = thiol reactive is 97% [at 11.5 µM]. In experiment [5], the activity, negative = inhibition is 1.63% [at 11.6 µM].
`C[C@]12C=CC(=O)C=C1CC[C@@H]1[C@@H]2[C@@H](O)C[C@@]2(C)[C@H]1CC[C@]2(O)C(=O)COC(=O)CCC(=O)O`: the Potency result in experiment [1], in experiment [2], in experiment [3], in experiment [4] and in experiment [5] was “inactive” in each case.
Consider `CC1=CC[C@]2(C(=O)O[C@@H]3O[C@H](CO[C@@H]4O[C@H](CO)[C@@H](O[C@@H]5O[C@@H](C)[C@H](O)[C@@H](O)[C@H]5O)[C@H](O)[C@H]4O)[C@@H](O)[C@H](O)[C@H]3O)CC[C@]3(C)C(CCC4[C@@]5(C)C[C@@H](O)[C@H](O)[C@@](C)(CO)C5CC[C@]43C)C2C1C` (stereo not given in full), for which the Potency result in experiment [1] and in experiment [2] was “inactive” in each case. In addition, in experiment [3], the activity change, negative = inhibition was 0.527% [at 11.6 µM]. Further, the activity change, negative = thiol reactive in experiment [4] is 137% [at 11.5 µM]. Moreover, the activity, negative = inhibition in experiment [5] was 3.97% [at 11.6 µM].
Consider `CO[C@H]1C=C2C(CC[C@H](O[C@@H]3O[C@H](CO)[C@@H](O)[C@@H](O)[C@H]3O)C2(C)C)[C@]2(C)CC[C@]3(C)C([C@H](C)C(O)C(C=C(C)C)O[C@@H]4O[C@H](CO)[C@@H](O)[C@@H](O)[C@H]4O)CC[C@@]3(C)C12` (stereo not given in full), for which the Potency result in experiment [1] and in experiment [2] was “inactive” in each case. For the same molecule, in experiment [3], the activity change, negative = inhibition was 1.78% [at 11.6 µM]. The activity change, negative = thiol reactive in experiment [4] is 133% [at 11.5 µM]. Also, the activity, negative = inhibition in experiment [5] was 4.54% [at 11.6 µM].
With `CC12CC34C=CC(=O)C(C)(CCC(=O)O)C3C(CC1C4)O2` (stereo not given), the Potency result in experiment [1], in experiment [2], in experiment [3], in experiment [4] and in experiment [5] was “inactive” in each case.
Turning to `O=C(NC[C@H](O)CN1CCc2ccccc2C1)c1cc(NC2COC2)ncn1`, the Potency entry in experiment [1], in experiment [2], in experiment [3], in experiment [4] and in experiment [5] was “inactive” each time.
For the molecule `CCS(=O)(=O)N1CCC([C@@H](C)n2c(C)c(C(=O)NCc3c(OC)cc(C)[nH]c3=O)c3ccccc32)CC1`, the Potency entry in experiment [1], in experiment [2], in experiment [3], in experiment [4] and in experiment [5] was “inactive” each time.
On to `CC[C@H](C)/C=C(C)/C=C/C(=O)Cc1cc(O)c(C)c(O)c1C=O`, for which the Potency entry in experiment [1], in experiment [2], in experiment [3] and in experiment [5] was “inactive” in each case. Further, the Potency in experiment [4] is 14.7 µM (active).
